Results reported in PubChem BioAssay AID1159580 (chemical genetic matrix, 2015).
The whole screen tested about 5,500 compounds, of which about 2,000 (36%) were called active. Not shown: some 18% with an inconclusive outcome. Rule as the data show it: active = normalized growth mostly below about 0.91 (no sharp cut-off); inconclusive = no clear call, values can overlap the other calls; inactive = mostly above about 0.92. The list shows a part of the results.

Experiment: chemical genetic growth profiling, strain panel (AID 1159580);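 also: tested at 20 µM; growth read once vehicle control cultures reached saturation at 30 °C; 1 = growth at the plate median or of vehicle wells; lower values mean less growth of the strain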
Conditions: growth OD

Measured: normalized growth

NC(=O)c1ccc[n+]([C@@H]2O[C@H](COP(=O)([O-])OP(=O)(O)OC[C@H]3O[C@@H](n4cnc5c(N)ncnc54)[C@H](O)[C@@H]3O)[C@@H](O)[C@H]2O)c1
inactive: S. cerevisiae deletion strains, locus YJR075W, strain HOC1, hits give low values 1.02 | S. cerevisiae deletion strains, locus YKL009W, strain mrt4, hits give low values 0.975 | S. cerevisiae deletion strains, locus YKL068W, hits give low values 0.987 | S. cerevisiae deletion strains, locus YKL085W, strain MDH1 (second series), hits give low values 0.986 | S. cerevisiae deletion strains, locus YKL085W, strain MDH1, hits give low values 0.986 | S. cerevisiae deletion strains, locus YKL160W, strain elf1, hits give low values 1.06 | S. cerevisiae deletion strains, locus YKL190W, strain CNB1, hits give low values 0.996 | S. cerevisiae deletion strains, locus YKR001C, strain vps1, hits give low values 0.997 | S. cerevisiae deletion strains, locus YKR026C, strain gcn3, hits give low values 1.02 | S. cerevisiae deletion strains, locus YKR091W, strain srl3, hits give low values 1.02 | S. cerevisiae deletion strains, locus YLL001W, strain dnm1, hits give low values 1.03 | S. cerevisiae deletion strains, locus YLL026W, hits give low values 1.02 | S. cerevisiae deletion strains, locus YLL041C, strain sdh2, hits give low values 1.04 | S. cerevisiae deletion strains, locus YLR027C, strain aat2, hits give low values 1.03 | S. cerevisiae deletion strains, locus YLR039C, strain RIC1, hits give low values 0.987 | S. cerevisiae deletion strains, locus YLR058C, strain SHM2, hits give low values 0.977 | S. cerevisiae deletion strains, locus YLR102C, strain apc9, hits give low values 0.989 | S. cerevisiae deletion strains, locus YLR113W, strain HOG1, hits give low values 0.982 | S. cerevisiae deletion strains, locus YLR221C, strain rsa3, hits give low values 1.04 | S. cerevisiae deletion strains, locus YLR258W, strain gsy2, hits give low values 1.04 | S. cerevisiae deletion strains, locus YLR262C, strain YPT6 (second series), hits give low values 1.05 | S. cerevisiae deletion strains, locus YLR262C, strain YPT6, hits give low values 0.939 | S. cerevisiae deletion strains, locus YLR268W, strain sec22, hits give low values 1.08 | S. cerevisiae deletion strains, locus YLR320W, strain mms22, hits give low values 1.03 | S. cerevisiae deletion strains, locus YLR330W, strain CHS5, hits give low values 0.982 | S. cerevisiae deletion strains, locus YLR342W, strain FKS1 (second series), hits give low values 0.986 | S. cerevisiae deletion strains, locus YLR342W, strain FKS1, hits give low values 1.02 | S. cerevisiae deletion strains, locus YLR357W, strain rsc2, hits give low values 1.05 | S. cerevisiae deletion strains, locus YLR370C, strain arc18, hits give low values 1.04 | S. cerevisiae deletion strains, locus YLR371W, strain rom2, hits give low values 0.977 | S. cerevisiae deletion strains, locus YLR384C, strain iki3, hits give low values 1.04 | S. cerevisiae deletion strains, locus YLR418C, strain cdc73, hits give low values 1.02 | S. cerevisiae deletion strains, locus YML016C, strain PPZ1, hits give low values 0.982 | S. cerevisiae deletion strains, locus YML032C, strain rad52, hits give low values 1.01 | S. cerevisiae deletion strains, locus YML120C, strain ndi1, hits give low values 1.04 | S. cerevisiae deletion strains, locus YML124C, strain tub3, hits give low values 0.989 | S. cerevisiae deletion strains, locus YMR058W, strain fet3, hits give low values 1.04 | S. cerevisiae deletion strains, locus YMR078C, strain ctf18, hits give low values 0.986 | S. cerevisiae deletion strains, locus YMR125W, strain sto1, hits give low values 1.06 | S. cerevisiae deletion strains, locus YMR129W, hits give low values 1.02 | S. cerevisiae deletion strains, locus YMR205C, strain PFK2, hits give low values 1.04 | S. cerevisiae deletion strains, locus YMR223W, strain ubp8, hits give low values 0.974 | S. cerevisiae deletion strains, locus YMR231W, strain pep5, hits give low values 1.04 | S. cerevisiae deletion strains, locus YMR263W, strain SAP30, hits give low values 1 | S. cerevisiae deletion strains, locus YMR307W, strain GAS1, hits give low values 0.992 | S. cerevisiae deletion strains, locus YNL067W, strain RPL9B, hits give low values 1.01 | S. cerevisiae deletion strains, locus YNL071W, strain lat1, hits give low values 1.03 | S. cerevisiae deletion strains, locus YNL128W, strain TEP1, hits give low values 0.953 | S. cerevisiae deletion strains, locus YNL153C, strain GIM3, hits give low values 1.02 | S. cerevisiae deletion strains, locus YNL183C, strain NPR1, hits give low values 0.969 | S. cerevisiae deletion strains, locus YNL209W, strain ssb2, hits give low values 1.04 | S. cerevisiae deletion strains, locus YNL233W, strain BNI4, hits give low values 1.02 | S. cerevisiae deletion strains, locus YNL248C, strain rpa49, hits give low values 1.07 | S. cerevisiae deletion strains, locus YNL250W, strain rad50, hits give low values 0.985 | S. cerevisiae deletion strains, locus YNL271C, strain bni1, hits give low values 0.994 | S. cerevisiae deletion strains, locus YNL298W, strain CLA4, hits give low values 0.996 | S. cerevisiae deletion strains, locus YNL307C, strain MCK1, hits give low values 1.01 | S. cerevisiae deletion strains, locus YNL322C, strain KRE1 (second series), hits give low values 1.03 | S. cerevisiae deletion strains, locus YNL322C, strain KRE1, hits give low values 0.983 | S. cerevisiae deletion strains, locus YNR049C, strain mso1, hits give low values 1.02 | S. cerevisiae deletion strains, locus YNR052C, strain pop2, hits give low values 0.995 | S. cerevisiae deletion strains, locus YOL006C, strain TOP1, hits give low values 1.01 | S. cerevisiae deletion strains, locus YOL012C, strain htz1 0.903 | S. cerevisiae deletion strains, locus YOL147C, strain pex11, hits give low values 0.994 | S. cerevisiae deletion strains, locus YOR001W, strain rrp6, hits give low values 1.05 | S. cerevisiae deletion strains, locus YOR061W, strain CKA2, hits give low values 0.969 | S. cerevisiae deletion strains, locus YOR069W, strain VPS5, hits give low values 0.993 | S. cerevisiae deletion strains, locus YOR070C, strain gyp1, hits give low values 1.02 | S. cerevisiae deletion strains, locus YOR080W, strain dia2, hits give low values 1.02 | S. cerevisiae deletion strains, locus YOR083W, strain WHI5, hits give low values 1.06 | S. cerevisiae deletion strains, locus YOR106W, strain vam3, hits give low values 1.07 | S. cerevisiae deletion strains, locus YOR136W, strain idh2, hits give low values 0.991 | S. cerevisiae deletion strains, locus YOR144C, strain elg1, hits give low values 0.991 | S. cerevisiae deletion strains, locus YOR184W, strain ser1, hits give low values 1 | S. cerevisiae deletion strains, locus YOR231W, strain MKK1, hits give low values 0.999 | S. cerevisiae deletion strains, locus YOR265W, strain rbl2, hits give low values 1.02 | S. cerevisiae deletion strains, locus YOR270C, strain vph1, hits give low values 1.14 | S. cerevisiae deletion strains, locus YOR290C, strain snf2, hits give low values 1.07 | S. cerevisiae deletion strains, locus YOR316C, strain cot1, hits give low values 0.988 | S. cerevisiae deletion strains, locus YPL051W, strain arl3, hits give low values 1.05 | S. cerevisiae deletion strains, locus YPL055C, strain LGE1, hits give low values 0.997 | S. cerevisiae deletion strains, locus YPL078C, strain atp4, hits give low values 1.08 | S. cerevisiae deletion strains, locus YPL106C, strain sse1, hits give low values 1.04 | S. cerevisiae deletion strains, locus YPL240C, strain hsp82, hits give low values 1.01 | S. cerevisiae deletion strains, locus YPL241C, strain CIN2, hits give low values 0.984 | S. cerevisiae deletion strains, locus YPL256C, strain CLN2, hits give low values 0.961 | S. cerevisiae deletion strains, locus YPR119W, strain clb2, hits give low values 0.993 | S. cerevisiae deletion strains, locus YPR141C, strain kar3, hits give low values 0.991 | S. cerevisiae deletion strains, locus YPR163C, strain tif3, hits give low values 1 | S. cerevisiae deletion strains, locus YPR167C, strain met16, hits give low values 0.998 | S. cerevisiae deletion strains, strain wtn01, hits give low values 1.03 | S. cerevisiae strains, strain wild type, hits give low values 0.993
